Source: PubChem BioAssay
CYP2C9 act – human CYP2C9 activators, primary screen, biochemical, luminescence. AID 1024, 2008. recombinant CYP2C9, luciferin-H conversion; stronger effect = higher value; factor 1 = untreated enzyme, 0 = blocked. activation factor at 5 µM. hit rate 1.4% among 96,000. Cytochrome P450 2C9 (Homo sapiens), P11712;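 active means activation factor of 2 or more for CYP2C9 at a 5 µM dose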;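 further: 0 = sulfaphenazole-blocked wells and 1 = vehicle-only wells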
Target sequence (P11712 whole entry, looked up): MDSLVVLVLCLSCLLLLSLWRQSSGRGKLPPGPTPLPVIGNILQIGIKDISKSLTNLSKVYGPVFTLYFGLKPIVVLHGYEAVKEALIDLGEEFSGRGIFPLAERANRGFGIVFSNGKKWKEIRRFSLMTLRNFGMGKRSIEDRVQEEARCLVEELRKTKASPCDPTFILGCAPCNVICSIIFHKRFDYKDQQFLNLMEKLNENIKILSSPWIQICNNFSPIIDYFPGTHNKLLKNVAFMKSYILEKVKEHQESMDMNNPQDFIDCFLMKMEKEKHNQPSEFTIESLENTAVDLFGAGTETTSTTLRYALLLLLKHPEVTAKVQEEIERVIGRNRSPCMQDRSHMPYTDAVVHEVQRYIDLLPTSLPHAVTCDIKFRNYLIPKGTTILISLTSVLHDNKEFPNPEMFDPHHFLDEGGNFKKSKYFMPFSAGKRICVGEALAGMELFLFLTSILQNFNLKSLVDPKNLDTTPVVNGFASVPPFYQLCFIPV
CYP2C9 inhib – blockers of cytochrome P450 2C9 activity – biochemical, luminescence, ADME assay, primary screen; P11712; CYP2C9 Supersomes, luciferin-H conversion; inhibition, % at 5 µM; hit rate 20% among 96,000;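 active means blocking of liver enzyme CYP2C9 beyond about 50% at 5 µM, limit read from the data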
sEH activator – soluble epoxide hydrolase activators, primary screen, biochemical, human sEH; purified human sEH enzymatic activity, activator screen; hit rate 0.04% among 91,000; Bifunctional epoxide hydrolase 2 (Homo sapiens), P34913; activation, % at 2 µM; AID 717, 2007; in the data active means activation above about 37%
CYP2C19 act – human CYP2C19 activators, primary screen, biochemical, luminescence. Cytochrome P450 2C19 (Homo sapiens), P33261. recombinant CYP2C19, luciferin-H EGE luminescence; stronger effect = higher value; 0 = fully inhibited enzyme, 1 = untreated enzyme. activation factor at 5 µM. 96,000 tested, under 10 active. AID 1025, 2008;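 active means activation factor of at least 2 at 5 µM in the primary screen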;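 further: 0 = wells with 2.5 mM tranylcypromine and 1 = vehicle-only wells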
CYP2C19 inh – blockers of cytochrome P450 2C19 activity – biochemical, luminescence, ADME assay, primary screen; CYP2C19 Supersomes, luciferin-H EGE luminescence, 30 min; inhibition, % at 5 µM; hit rate 21% among 96,000; AID 778, 2007;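 active means CYP2C19 inhibition above a set limit at 5 µM in the primary screen, cut at about 50% in these data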;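 further: plate controls were negative control wells for no effect and 2.5 mM tranylcypromine positive control for full effect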
sEH inhibitor – soluble epoxide hydrolase inhibitors, primary screen, biochemical, human sEH. recombinant human sEH enzymatic activity assay. hit rate 0.34% among 91,000. inhibition, % at 2 µM. Bifunctional epoxide hydrolase 2 (Homo sapiens), P34913; in the data active means inhibition above about 80%
Starred values were filed as active, the others as inactive. A selection: hits, their analogues and other compounds. The true share with any hit is near 27%.

What do the screens show for `COCCNc1nc(SCC(=O)N2CCN(c3ccccc3OC)CC2)nc2ccccc12`?
CYP2C9 act: 0.6; CYP2C9 inhib: 43.3; sEH activator: -5.0; CYP2C19 act: 0.7; CYP2C19 inh: 31.3; sEH inhibitor: 2.2

How did Cn1nnnc1SCC(=O)N1CCN(c2cccc(Cl)c2)CC1 do in these assays?
CYP2C9 act: 1.1; CYP2C9 inhib: -11.1; sEH activator: 8.1; CYP2C19 act: 0.3; CYP2C19 inh: 71.7*; sEH inhibitor: -6.6

What do the screens show for `CCOC(=O)N1CCC(NC(=O)c2sc(-n3cccc3)nc2C)CC1`?
CYP2C9 act: 1.7; CYP2C9 inhib: -68.8; sEH activator: 9.1; CYP2C19 act: 1; CYP2C19 inh: 0.3; sEH inhibitor: -12.3

What do the screens show for `CCOC(=O)C(=O)/C(=C\N(C)C)c1onc(-c2ccccc2)c1C(=O)OC`?
CYP2C9 act: 0.9; CYP2C9 inhib: 10.3; sEH activator: -11.7; CYP2C19 act: 0.9; CYP2C19 inh: 12.8; sEH inhibitor: 13.3

How did CC1(C)CC(=O)C=C(NCCN2CCN(C(=O)Nc3ccc(Cl)cc3)CC2)C1 do in these assays?
CYP2C9 act: 1.1; CYP2C9 inhib: -8.6; sEH activator: -15.5; CYP2C19 act: 0.9; CYP2C19 inh: 6.7; sEH inhibitor: 14.4

How did CCOc1ccccc1-c1nc(SCC(=O)O)n[nH]1 do in these assays?
CYP2C9 act: 1.1; CYP2C9 inhib: -10.8; sEH activator: 6.7; CYP2C19 act: 1.1; CYP2C19 inh: -10.8; sEH inhibitor: -7.1

How did O=C(Nc1ccc(Cc2ccncc2)cc1)c1ccc(Cl)c([N+](=O)[O-])c1 do in these assays?
CYP2C9 act: 0.2; CYP2C9 inhib: 76.1*; sEH activator: -63.8; CYP2C19 act: 0.2; CYP2C19 inh: 77.4*; sEH inhibitor: 63.1

Results for Cc1[nH]c(=O)[nH]c(=O)c1S(=O)(=O)N1CCCC(C(=O)N2CCC(Cc3ccccc3)CC2)C1 (stereo unspecified) ?
CYP2C9 act: 1.1; CYP2C9 inhib: -7.3; CYP2C19 act: 0.5; CYP2C19 inh: 52.8*

How did Cc1cc(C)c(S(=O)(=O)n2ccc3ccccc32)c(C)c1 do in these assays?
CYP2C9 act: 1.2; CYP2C9 inhib: -17.8; sEH activator: 15.0; CYP2C19 act: 0.7; CYP2C19 inh: 30.0; sEH inhibitor: -14.4

Results for Cc1cc2ncn(-c3ncnc4sc5c(c34)CCC(C)C5)c2cc1C (stereo unspecified) ?
CYP2C9 act: 0.6; CYP2C9 inhib: 42.6; sEH activator: -13.5; CYP2C19 act: 0.2; CYP2C19 inh: 80.1*; sEH inhibitor: 17.0

How did C=CCSc1nc(-c2ccc3c(c2)OCO3)cc(C(F)(F)F)c1C#N do in these assays?
CYP2C9 act: 0.6; CYP2C9 inhib: 39.3; sEH activator: 9.5; CYP2C19 act: 0.7; CYP2C19 inh: 26.0; sEH inhibitor: -7.3

Results for O=C(COC(=O)c1ccccn1)NC1CCCCC1 ?
CYP2C9 act: 0.2; CYP2C9 inhib: 77.1*; sEH activator: -4.7; CYP2C19 act: 0.7; CYP2C19 inh: 28.0; sEH inhibitor: 5.8

What do the screens show for `COc1ccc2[nH]c(=O)c(CN(CCN(C)C)C(=O)NCc3ccccc3)cc2c1`?
CYP2C9 act: 0.9; CYP2C9 inhib: 8.3; sEH activator: -11.5; CYP2C19 act: 1; CYP2C19 inh: 3.0; sEH inhibitor: 12.2

How did CCCC(=O)N1CCN(c2ccc(NC(=O)c3ccc(Br)o3)cc2)CC1 do in these assays?
CYP2C9 act: 0.8; CYP2C9 inhib: 15.4; sEH activator: -15.5; CYP2C19 act: 1; CYP2C19 inh: 1.9; sEH inhibitor: 20.0

What do the screens show for `CCN(CC)c1ccc(CNc2ccc(Br)cn2)cc1`?
CYP2C9 act: 0.4; CYP2C9 inhib: 63.4*; sEH activator: -4.5; CYP2C19 act: 0.2; CYP2C19 inh: 79.8*; sEH inhibitor: 5.1

How did CC(C)n1c(SCc2cc(=O)[nH]c3ccccc23)nc2c1c(=O)n(C)c(=O)n2C do in these assays?
CYP2C9 act: 0.6; CYP2C9 inhib: 38.0; CYP2C19 act: 0.9; CYP2C19 inh: 6.1

Results for O=C(CN1C(=O)C2CC=C(Cl)CC2C1=O)NCc1ccccc1 (stereo unspecified) ?
CYP2C9 act: 0.9; CYP2C9 inhib: 14.8; sEH activator: 10.0; CYP2C19 act: 0.9; CYP2C19 inh: 6.0; sEH inhibitor: -10.5

Results for COC(=O)c1ccccc1-c1ccc(/C=C2\C(=O)N(c3ccccc3)N=C2c2ccccc2)o1 ?
CYP2C9 act: 0.2; CYP2C9 inhib: 82.8*; sEH activator: 0.1; CYP2C19 act: 0.1; CYP2C19 inh: 94.1*; sEH inhibitor: 2.6

What do the screens show for `O=C(Nc1ccc(C(F)(F)F)cc1)c1cccnc1N1CCOCC1`?
CYP2C9 act: 0.9; CYP2C9 inhib: 5.6; sEH activator: -0.2; CYP2C19 act: 0.9; CYP2C19 inh: 12.2; sEH inhibitor: 0.3

How did COc1cccc(Nc2nc(NCCO)c3ccccc3n2)c1 do in these assays?
CYP2C9 act: 0.5; CYP2C9 inhib: 48.0; sEH activator: 9.1; CYP2C19 act: 0.5; CYP2C19 inh: 51.2*; sEH inhibitor: -7.4

Results for CC(=O)N1CCC(Nc2ccc(C)cc2)CC1 ?
CYP2C9 act: 0.5; CYP2C9 inhib: 53.5*; sEH activator: 26.0; CYP2C19 act: 0.9; CYP2C19 inh: 5.8; sEH inhibitor: -27.1

What do the screens show for `CC1CCc2nc(NC(=O)CN3CCN(Cc4ccc5c(c4)OCO5)CC3)sc2C1` (stereo unspecified)?
CYP2C9 act: 0.2; CYP2C9 inhib: 75.6*; sEH activator: -10.9; CYP2C19 act: 0.3; CYP2C19 inh: 71.7*; sEH inhibitor: 12.7

How did Cc1c(NC(=O)c2ccccc2N(C)S(=O)(=O)c2ccccc2)c(=O)n(-c2ccccc2)n1C do in these assays?
CYP2C9 act: 0.5; CYP2C9 inhib: 46.4; sEH activator: 10.1; CYP2C19 act: 0.8; CYP2C19 inh: 24.5; sEH inhibitor: -7.2

How did O=C(NCc1cccs1)C1CCC(CNS(=O)(=O)c2ccc(Br)s2)CC1 (stereo unspecified) do in these assays?
CYP2C9 act: 0.9; CYP2C9 inhib: 12.9; sEH activator: -92.3; CYP2C19 act: 0.9; CYP2C19 inh: 11.4; sEH inhibitor: 92.4*

How did CCCn1c(SCC(=O)N2c3ccccc3CC2C)nnc1-c1ccco1 (stereo unspecified) do in these assays?
sEH activator: 3.2; sEH inhibitor: 0.1

How did CNC(=O)c1ccccc1-c1ccccc1 do in these assays?
CYP2C9 act: 1.1; CYP2C9 inhib: -14.4; sEH activator: 7.2; CYP2C19 act: 1.1; CYP2C19 inh: -8.6; sEH inhibitor: -8.0

How did C/C(=N/NS(=O)(=O)c1ccc(Cl)cc1)c1cccc(O)c1 do in these assays?
CYP2C9 act: 0.8; CYP2C9 inhib: 23.3; sEH activator: -10.4; CYP2C19 act: 0.8; CYP2C19 inh: 22.4; sEH inhibitor: 12.3

How did CCc1nnc(NC(=O)CSc2nnc3c4ccccc4n(C)c3n2)s1 do in these assays?
CYP2C9 act: 0.4; CYP2C9 inhib: 57.9*; CYP2C19 act: 0.9; CYP2C19 inh: 9.5
